# Source: PubChem BioAssay AID493169 (National Center for Advancing Translational Sciences (NCATS), 2011)
# Results filed as inconclusive are left out. A call without a number means that no potency is given here. Activity calls are given as the source filed them. Calls come from the whole dose curve; as a rule, active = well fitted inhibition curve with a large enough effect; inconclusive = small, poorly fitted or top-dose-only effect; inactive = flat fitted curve, though single readings scatter.
# Assay: CHOP2 Reporter Counterscreen Assay for Inhibitors of Ubiquitin-specific Protease USP2a;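 note: activated enterokinase alone at 50 pM in a cell-free format rather than USP2a or CHOP2; nearly all actives have a fitted effect of over 55% in size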
# Details: purified enterokinase, fluorogenic substrate, 485/531 nm; series mostly up to 38.3 µM
# Method in brief: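 Fluorescence (485/531 nm) read 10 min after adding 25nM reporter substrate to 50 pM activated EK preincubated 30 min RT with compound; Tris pH 8.0/CaCl2/CHAPS buffer. Data normalized to buffer-alone inhibition; concentration-response curves fitted.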
# Potency is the fitted concentration of half-maximal effect.
row,SMILES,Potency
1,Cc1cccc(Nc2nc(NCc3ccco3)c3ccccc3n2)c1,inactive
2,Cc1ccc(S(=O)(=O)Nc2ccccc2-c2ccccc2NS(=O)(=O)c2ccc(C)cc2)cc1,inactive
3,N#Cc1c(SCC(=O)Nc2nc3ccccc3s2)sc2c(O)cc(=O)[nH]c12,10 µM (active)
4,C=CC#CC[N+]1(CC#Cc2ccccc2)CCOCC1,2.24 µM (active)
5,COc1cccc(N2C(=O)C3CCCN3C2c2ccc(N(C)C)cc2)c1 (stereo not given),inactive
6,CC(OC(=O)c1nsc(Cl)c1Cl)C(=O)NCc1ccco1 (stereo not given),inactive
7,Cc1ccc(N(CC(=O)Nc2ccc(S(=O)(=O)N3CCOCC3)cc2)S(C)(=O)=O)cc1C,inactive
8,O=C1CC(Nc2ccc(N3CCOCC3)cc2)C(=O)N1c1cccc(C(F)(F)F)c1 (stereo not given),inactive
9,O=C(O)/C=C/c1ccc(S(=O)(=O)Nc2ccccc2C(=O)Nc2ccc(F)cc2)cc1,inactive
10,CCC(C)c1ccc(O)c(N)c1 (stereo not given),inactive
11,CC(=O)N1CCCc2cc(S(=O)(=O)CCC(=O)N3CCN(c4cccc(C)c4)C(C)C3)ccc21 (stereo not given),inactive
12,COc1cc(C)ccc1OCCOc1cc(C)ccc1Cl,inactive
13,COc1cc(C(=O)OCC(=O)Nc2c(F)c(F)c(F)c(F)c2F)cc(OC)c1OC,inactive
14,C[C@@H]1CC[C@]2(C(=O)O)CC[C@]3(C)C(=CCC4[C@]56CC[C@@](O)(OC5)C(C)(C)C6CC[C@]43C)C2[C@H]1C (stereo not given in full),inactive
15,Oc1ccc(/C=N/NC(=S)N/N=C/c2ccc(O)cc2)cc1,inactive
16,O=C(Nc1ccc(C2=NCCN2)cc1)c1ccc(C(=O)Nc2ccc(C3=NCCN3)cc2)c([N+](=O)[O-])c1,7.94 µM (active)
17,C#CCOCCOCCOCCNc1nc(N2CCN(C(=O)CCCCCCCCCCNC(=O)[C@H](CO)n3cc(CCCSC)nn3)CC2)nc(N2CCN(C(=O)CCCCCCCCCCNC(=O)[C@H](CCCN=C(N)N)n3cc(C[C@@H](C)CC)nn3)CC2)n1,3.98 µM (active)
18,Nc1cc(N)nc(SCC(=O)N2CCCCC2)n1,inactive
19,CCCCC1CCC(C(=O)Nc2ccc(S(=O)(=O)Nc3nccs3)cc2)CC1 (stereo not given),inactive
20,CCCOc1ccc(/C=C2\SC(=S)N(CC3CCCO3)C2=O)cc1 (stereo not given),inactive

row,SMILES,Potency
1,Cc1cnc(N)c2c(=O)oc3ccccc3c12,inactive
2,CC[C@]12c3[nH]c4cc(-c5ccco5)ccc4c3CCN1C(=O)[C@@H](CC(=O)NC/C=C(\C)CCC=C(C)C)C[C@@H]2C(=O)N1CCN(C(=O)C2CC2)CC1,inactive
3,Cc1ccc(C(=O)N(c2c(C)n(C)n(-c3ccccc3)c2=O)C(C)C)cc1,inactive
4,CCOC(=O)CN1C(=O)S/C(=C/c2ccc(O)c([N+](=O)[O-])c2)C1=O,inactive
5,Cc1ccc(C(=O)c2coc3c2C(=O)C(=O)c2ccccc2-3)cc1,inactive
6,CC1CCCC(N2CCN(C(=O)c3cccc(F)c3)CC2)C1 (stereo not given),inactive
7,COc1ccc2[nH]c(=O)c(CN(Cc3ccco3)Cc3nnnn3Cc3ccccc3)cc2c1,inactive
8,CCOc1cc(/C=C2\C(=O)N(c3nc(-c4ccc(Br)cc4)cs3)N=C2c2ccccc2)ccc1O,4.47 µM (active)
9,CC(=O)c1cccc(NC(=O)C(C)OC(=O)c2cc(=O)[nH]c3ccccc23)c1 (stereo not given),1 µM (active)
10,CC(C)(C)c1cc(Br)ccc1OCC(=O)Nc1ncn[nH]1,inactive
11,CC1(C(=O)O)Sc2[nH]c(=O)sc2C2c3ccccc3OC(=O)C21 (stereo not given),inactive
12,COc1ccc2nc(C)cc(SCC(=O)N/N=C/c3c(OC)ccc4ccccc34)c2c1,inactive
13,Cc1nn(C)cc1CNC(=O)c1ccc(Br)o1,inactive
14,CCc1nnc(NC(=O)CSc2nccn2-c2cccc(C)c2)s1,inactive
15,O=C(CSc1nnc(SCc2ccccc2)s1)N/N=C/c1c[nH]c2ccccc12,inactive
16,NS(=O)(=O)c1cc(C(=O)NC2CCSc3ccccc32)ccc1Cl (stereo not given),10 µM (active)
17,Cc1nc2cc3ccccc3cc2c(=O)[nH]1,inactive
18,O=C(CSc1ncccc1-c1nc2ccccc2[nH]1)Nc1ccc2c(c1)OCCO2,inactive
19,O=C(NN1C(=O)/C(=C/C=C/c2ccco2)SC1=S)c1ccncc1,2.51 µM (active)
20,CCC(C(=O)Nc1nnc(-c2ccco2)s1)c1ccccc1 (stereo not given),inactive
